According to PubChem BioAssay AID743286 (National Center for Advancing Translational Sciences (NCATS), 2014):
About 340 (31%) of roughly 1,100 compounds were called active. Roughly 40% stayed inconclusive and do not appear here. Calls follow the shape of the dose curve; as a rule, active = well fitted inhibition curve with a large enough effect; inconclusive = small, poorly fitted or top-dose-only effect; inactive = flat fitted curve, though single readings scatter. Only a sample is shown.

Molecular target: Phosphatidylinositol 5-phosphate 4-kinase type-2 alpha (Homo sapiens) (UniProt P48426)
Test: qHTS for Inhibitors of PI5P4K: Confirmation in Primary Assay; also: nearly all actives have a fitted effect of over 65% in size
Conditions: PI5P4Kalpha enzyme, ADP-Glo luminescence, 60 min; series mostly up to 76.9 µM; activity change, negative = inhibition: at the top concentration
Outline: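 Hits from a qHTS screen were retested in the same PI5P4Kα ADP-Glo format: 5 microM ATP, HEPES pH 7.4 buffer with CHAPS and EGTA, 60 min room-temperature reaction, single end-point luminescence read.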
% is scaled to controls: 0 for no effect and ±100 for the full control effect; potency is read from the fitted curve at half-maximal effect.

Sequence of Phosphatidylinositol 5-phosphate 4-kinase type-2 alpha (Homo sapiens) (P48426 whole entry, looked up): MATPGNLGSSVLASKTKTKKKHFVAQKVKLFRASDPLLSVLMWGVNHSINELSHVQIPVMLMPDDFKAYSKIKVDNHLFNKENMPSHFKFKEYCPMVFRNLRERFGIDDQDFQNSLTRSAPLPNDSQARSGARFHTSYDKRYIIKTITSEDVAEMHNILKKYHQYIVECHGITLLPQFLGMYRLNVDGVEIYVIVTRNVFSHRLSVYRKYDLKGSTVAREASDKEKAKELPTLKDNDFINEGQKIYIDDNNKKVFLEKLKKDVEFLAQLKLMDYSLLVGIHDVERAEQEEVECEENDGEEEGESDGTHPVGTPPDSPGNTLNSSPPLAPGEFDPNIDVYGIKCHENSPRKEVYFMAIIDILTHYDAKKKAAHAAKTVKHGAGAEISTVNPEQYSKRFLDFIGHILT

Potency, active:
NC(=O)c1ccsc1NC(=O)c1ccc([N+](=O)[O-])o1 12.6 µM
COc1ccc(S(=O)(=O)N2CCN(C(=O)C3COc4ccccc4O3)CC2)cc1 (stereo unspecified) 10 µM
O=C(Nc1ccc(S(=O)(=O)Nc2nccs2)cc1)c1nn(-c2ccc(F)cc2)ccc1=O 15.8 µM
COCCOC(=O)c1[nH]c2c(c1C)C(=O)CC(c1ccco1)C2 (stereo unspecified) 15.8 µM
O=c1cc(-c2ccccc2)[nH]n1-c1nc2ccccc2[nH]1 15.8 µM
O=C(Oc1ccc2c(c1)OCO2)c1cc2c(s1)CCC2 2.24 µM
O=C(Nc1nccs1)c1cc(-c2ccco2)nc2ccccc12 3.98 µM
COc1cccc(NC(=O)CN(C)C(=O)c2cc(-c3ccco3)nc3ccccc23)c1 15.8 µM
CCc1c(C)sc(NC(=O)c2ccoc2C)c1C(N)=O 12.6 µM
COc1cccc(NS(=O)(=O)c2ccc3c(c2)C2C=CCC2C(c2ccc(C(=O)O)cc2)N3)c1 (stereo unspecified) 31.6 µM
Cc1ccc(NC(=O)CN(C)C(=O)c2cc(-c3ccco3)nc3ccccc23)cc1 8.91 µM
COc1cc(Cl)c(C)cc1NC(=O)CSc1sc2c(O)cc(=O)[nH]c2c1C#N 5.01 µM
c1ccc(CNc2nc(NCC3CC3)nc3cc(-c4ccccc4)sc23)cc1 12.6 µM
COc1ccc(C(=O)c2sc(Nc3ccccc3F)nc2N)cc1 5.62 µM
O=C(O)c1cccc(NC(=O)c2cn(-c3ccccc3)nc2-c2cc3ccccc3o2)c1 14.1 µM
c1ccc2c(CCNc3ncnc4nc[nH]c34)c[nH]c2c1 17.8 µM
O=C(NC1CCC(O)CC1)c1cc(-c2ccco2)nc2ccccc12 (stereo unspecified) 12.6 µM
CNC(=O)COC(=O)c1cc(-c2ccco2)nc2ccccc12 12.6 µM
NC(=O)c1c(NC(=O)c2ccccc2)sc2c1CCC2 25.1 µM
O=S(=O)(O)c1cc(O)c2cc(Nc3ccccc3)ccc2c1 2 µM
COC(=O)C1CCN(C(=O)c2cc(-c3ccco3)nc3ccccc23)CC1 3.98 µM
COc1ccc(CCn2c(O)cc3nn(-c4nc5ccccc5s4)c(=O)c-3c2C)cc1 11.2 µM
Cc1ccc(NC(=O)c2cccc(C(=O)Nc3ccc(C)cc3C(=O)O)c2)c(C(=O)O)c1 8.91 µM
Cc1ccc(NC(=O)CN(C)C(=O)c2cccc(-n3cccc3)c2)cc1 20 µM
Cc1csc(NC(=O)c2cc(-c3ccco3)nc3ccccc23)n1 10 µM
CCn1c(SCc2nc3sc(C(=O)O)c(C)c3c(=O)[nH]2)nc2ccccc21 12.6 µM
Cc1ccc(CNC(=O)c2ccc(-n3cccc3)cc2)cc1 12.6 µM
FC(F)(F)C1=Nc2cccc3cccc(c23)N1 3.98 µM
O=C(Nc1nnc(-c2ccc(Cl)cc2)o1)c1nc2ccccc2s1 14.1 µM
CCCN(C(=O)c1cc(-c2ccco2)nc2ccccc12)c1c(N)n(Cc2ccccc2)c(=O)[nH]c1=O 15.8 µM
Cc1sc(NC(=O)c2sc3nc4c(C)cccc4cc3c2N)c(C#N)c1C 11.2 µM
CCc1nnc(NC(=O)CSc2sc3c(O)cc(=O)[nH]c3c2C#N)s1 12.6 µM
Cc1ccc(-c2csc(NC(=O)c3ccno3)n2)cc1 28.2 µM
Cc1cc(O)ccc1Nc1cc(-c2cccc(N(C)C)c2)ncn1 12.6 µM
COc1ccc(N2CSC3=C(C#N)C(c4ccc(OC)c(OC)c4)CC(=O)N3C2)c(OC)c1 (stereo unspecified) 12.6 µM
N#CC1=C2SCN(c3ccccc3)CN2C(=O)CC1c1c(Cl)cccc1Cl (stereo unspecified) 22.4 µM
CCCn1c(=O)c2[nH]c(-c3ccc(S(=O)(=O)O)cc3)nc2n(CCC)c1=O 14.1 µM
CN1CCN(C(c2ccc(Br)cc2)c2cc(Cl)c3cccnc3c2O)CC1 (stereo unspecified) 15.8 µM
CCS(=O)(=O)Nc1ccc(-c2nc3cccnc3s2)cc1 22.4 µM
CCCCNC(=O)c1ccc2nc(-c3ccco3)c(-c3ccco3)nc2c1 12.6 µM
CC(=O)c1ccc(NC(=O)c2cnn3ccccc23)cc1 3.55 µM
O=c1[nH]c2ccccc2n2c(-c3ccccc3)nnc12 5.01 µM
NC(=O)c1ccc(-n2c(CCC(=O)O)ccc2-c2cccs2)cc1 3.98 µM

Activity change, negative = inhibition, inactive:
Cc1cc2ccccc2nc1SCC(=O)NC1CCCC1 3.8%
c1ccc2c(OCCCCN3CCOCC3)cccc2c1 -1.13%
O=C(Nc1nnc(COc2ccc(Cl)cc2)s1)c1cccs1 -13.3%
Cc1cc(NS(=O)(=O)c2ccc(NC(=O)COc3ccc(Br)cc3)cc2)nc(C)n1 0.161%
COc1ccc2c(c1)C=C(CN1CCN(Cc3ccccc3C)C(CCO)C1)CO2 (stereo unspecified) 1.01%
O=C(Nc1ccc(-c2nc3ncccc3o2)cc1)c1ccco1 -14.4%
Cc1ccc(C)c(NC(=O)c2ccc3c(c2)N(Cc2ccc(F)cc2)C(=O)CS3=O)c1 (stereo unspecified) -0.517%
Cc1cc(C(=O)Nc2cccc3c2O[C@@H](CN(C)S(C)(=O)=O)[C@H](C)CN([C@@H](C)CO)C3=O)n(C)n1 4.38%
COc1ccc(CCNC(=O)CNCC(c2ccccc2)N(C)C)cc1OC (stereo unspecified) -0.661%
CCC(c1nnnn1Cc1ccco1)N(CCc1ccccc1)Cc1cc2ccc(OC)cc2[nH]c1=O (stereo unspecified) 2.22%
CC(=O)NC(c1ccc(C)cc1)c1cc([N+](=O)[O-])c2cccnc2c1O (stereo unspecified) -13.1%
Cc1ccn2c(NC3CCCC3)c(-c3cccs3)nc2c1 6.53%
Cc1cc(C)c(NC(=O)OCCN2CCOCC2)c(C)c1 -2.26%
CCCn1c(SCC(=O)N2c3ccccc3Sc3ccccc32)nc2c1c(=O)n(C)c(=O)n2C -3.15%
O=C(Cn1cncn1)NCc1ccccc1Br -17.6%
CC(C)C(=O)Nc1ccccc1N1CCN(S(C)(=O)=O)CC1 -0.34%
Cc1ccc(CSCC(=O)N2CCOCC2)cc1 6.55%
O=C(O)c1ccc(Cl)c(S(=O)(=O)Nc2ccc3[nH]c(=O)[nH]c3c2)c1 -19.7%
COc1ccc2[nH]c(=O)c(CN(Cc3nnnn3Cc3ccco3)C3CCCCC3)cc2c1 -6.21%
COc1ccc(N(C(=O)c2ccccc2)S(=O)(=O)c2cccs2)cc1 -2.58%
O=C(Oc1ccc(N(Cc2cccs2)C2=NS(=O)(=O)c3ccccc32)cc1)c1ccccc1Cl -6.53%
COc1ccc(C(=O)N2CCC2(C)C(=O)O)cc1F (stereo unspecified) -4.7%
S=C(NCc1ccccc1)N1CCc2ccccc2C1 8.97%
Cc1cccc(C2Nc3ccccc3C(=O)N2c2ccc(F)cc2)n1 (stereo unspecified) 10.2%
COc1cccc(CNS(=O)(=O)c2ccccc2Br)c1OC -0.448%
O=S(=O)(NCCC1=CCCCC1)c1cccc(S(=O)(=O)N2CCOCC2)c1 -9.09%
CC(=O)Nc1ccc(NC(=S)Nc2ccc(Br)cc2)cc1 2.77%
COc1ccc(N(C(=O)C2CSC(=O)C2)C(C(=O)NC(C)(C)C)c2ccncc2)cc1 (stereo unspecified) 4.14%
COc1cc2nc(COc3ccccc3[N+](=O)[O-])oc(=O)c2cc1OC -3.94%
O=C(Nc1cccc2cccnc12)c1csc(COCCO)n1 -0.498%
COc1cc(CNc2ccc(N3CCCC3)cc2)cc(Cl)c1OC -18.4%
NC(=O)c1c(NC(=O)CN2CCCC2)sc2c1CCCC2 -1.83%
CC(CNC(=O)c1ccc(Br)o1)NC(=O)c1ccc(Br)o1 (stereo unspecified) -4.83%
CCOc1ccc(S(=O)(=O)N2CCN(c3ccc(C)cc3C)CC2)cc1 11.9%
Cc1cccc(-n2c(SCC(N)=O)nc3c(c2=O)C2(CCCC2)Cc2ccccc2-3)c1 3.23%
Cc1ccc(S(=O)(=O)N2[C@@H](c3ccc(C(C)(C)C)cc3)C(C(=O)O)=CC[C@H]2c2ccc(C(C)C)cc2)cc1 -29.1%
CCCCNC(=O)C1(C)CCC(=O)N1c1cc(C(C)(C)C)nn1C (stereo unspecified) 4.31%
COc1ccccc1CNc1nc(Nc2cccc(-c3cnco3)c2)c2sccc2n1 -16.8%
Cc1c(Cl)cccc1NC(=O)Cn1nnc(C(=O)NCc2cccs2)c1N -10.6%
CC(C)(C)c1ccc(NC(=O)C2=CC=CN3CCS(=O)(=O)N=C23)cc1 8.13%
COc1ccc(N2CC(O)=C(c3nc(-c4ccccc4)cs3)C2=N)cc1 -4.17%
Cc1ccc2c(c1)N(CC(=O)N1CCCCCC1)C(=O)C(C)O2 (stereo unspecified) -5.68%
COCCCNC(=O)c1ccc2c(=O)n(CC3CCCO3)c(=S)[nH]c2c1 (stereo unspecified) -8.52%
Cc1cc2nc(NC(=O)C3(C)CCN3C(=O)C(C)C)[nH]c2cc1C (stereo unspecified) -17.4%
N=c1oc2ccc3ccccc3c2cc1C(N)=S -20.2%
O=C(CCN1CCc2ccccc2C(c2ccccc2)C1)c1ccc2c(c1)OCCO2 (stereo unspecified) 2.85%
CN1OC[C@@H]2CN3C(=O)N(c4cccc5ccccc45)c4ccccc4[C@@H]3C[C@@H]21 -17.2%
Cc1ccccc1CNC(=O)c1ccc2nc([C@@H]3O[C@H](CO)[C@H](O)[C@H](O)[C@H]3O)[nH]c2c1 1.11%
CN(C(=O)c1ccc(Br)o1)C1CCS(=O)(=O)C1 (stereo unspecified) 6.38%
COc1cccc2cc(C(C)N(CCCN3CCOCC3)C(=O)Nc3ccccc3)oc12 (stereo unspecified) 1.88%
COc1ccc(CCCc2nnc(SCc3nc4ccccc4c(=O)[nH]3)n2C)cc1 -2.05%
COC(=O)c1ccccc1NC(=O)CN1CCC(n2nnc3cc(C(F)(F)F)ccc32)CC1 -0.603%
COc1ccc(S(=O)(=O)N2CCCC(C(=O)Nc3cccnc3)C2)cc1Cl (stereo unspecified) -1.94%
Cc1ccc(Nc2nc(C)c3c(n2)CC(C)CC3=O)c(C)c1 (stereo unspecified) -0.0066%
O=C1COc2ccc(S(=O)(=O)NCCc3ccccc3)cc2N1 2.64%
O=C(Nc1ccc2c(c1)OCCO2)c1ccccc1F -15.9%
CC(C)c1ccc(CNc2nc(NCC3CC3)nc3ccsc23)cc1 -27.8%
COCCn1c(SCC(=O)Nc2cccc(S(N)(=O)=O)c2)nc2cc(Cl)ccc2c1=O 0.951%
